Among all 5,500 compounds or so, about 2,000 (36%) were called active. Not shown: some 18% with an inconclusive outcome. No stated cut-off is given here; in the data, active means normalized growth mostly below about 0.91 (no sharp cut-off); inconclusive means no clear call, values can overlap the other calls; inactive means mostly above about 0.92. The list shows a part of the results.
Test: chemical genetic growth profiling, strain panel (AID 1159580);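 further: tested at 20 µM; growth read once vehicle control cultures reached saturation at 30 °C; 1 = growth at the plate median or of vehicle wells; lower values mean less growth of the strain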
Settings: growth OD
[1] = S. cerevisiae deletion strains, locus YAL013W, strain DEP1, hits give low values
[2] = S. cerevisiae deletion strains, locus YBR229C, strain ROT2, hits give low values
[3] = S. cerevisiae deletion strains, locus YDL101C, strain DUN1, hits give low values
[4] = S. cerevisiae deletion strains, locus YDL134C, strain PPH21, hits give low values
[5] = S. cerevisiae deletion strains, locus YDR150W, strain NUM1, hits give low values
[6] = S. cerevisiae deletion strains, locus YEL061C, strain CIN8, hits give low values
[7] = S. cerevisiae deletion strains, locus YGR078C, strain PAC10, hits give low values
[8] = S. cerevisiae deletion strains, locus YHR030C, strain SLT2, hits give low values
[9] = S. cerevisiae deletion strains, locus YJR043C, strain POL32, hits give low values
[10] = S. cerevisiae deletion strains, locus YJR075W, strain HOC1, hits give low values
[11] = S. cerevisiae deletion strains, locus YKL190W, strain CNB1, hits give low values
[12] = S. cerevisiae deletion strains, locus YLR039C, strain RIC1, hits give low values
[13] = S. cerevisiae deletion strains, locus YLR262C, strain YPT6, hits give low values
[14] = S. cerevisiae deletion strains, locus YMR263W, strain SAP30, hits give low values
[15] = S. cerevisiae deletion strains, locus YMR307W, strain GAS1, hits give low values
[16] = S. cerevisiae deletion strains, locus YNL153C, strain GIM3, hits give low values
[17] = S. cerevisiae deletion strains, locus YNL322C, strain KRE1, hits give low values
[18] = S. cerevisiae deletion strains, locus YOL006C, strain TOP1, hits give low values
[19] = S. cerevisiae deletion strains, locus YPL055C, strain LGE1, hits give low values
[20] = S. cerevisiae deletion strains, locus YPL241C, strain CIN2, hits give low values

Measured: normalized growth

Cc1coc2ccccc2c1=O
inactive: [1] 0.999 | S. cerevisiae deletion strains, locus YBR021W, strain FUR4, hits give low values 0.998 | [2] 1.01 | S. cerevisiae deletion strains, locus YCL029C, strain bik1, hits give low values 1.02 | S. cerevisiae deletion strains, locus YDL035C, strain GPR1, hits give low values 1 | S. cerevisiae deletion strains, locus YDL074C, strain BRE1, hits give low values 1 | [3] 1.01 | [4] 1 | S. cerevisiae deletion strains, locus YDL185W, strain tfp1, hits give low values 1.01 | S. cerevisiae deletion strains, locus YDL192W, strain arf1, hits give low values 1.03 | S. cerevisiae deletion strains, locus YDR101C, strain arx1, hits give low values 1.01 | [5] 1 | S. cerevisiae deletion strains, locus YDR162C, strain NBP2, hits give low values 1.01 | S. cerevisiae deletion strains, locus YDR318W, strain mcm21, hits give low values 1.02 | S. cerevisiae deletion strains, locus YDR388W, hits give low values 1.02 | S. cerevisiae deletion strains, locus YDR502C, strain sam2, hits give low values 1.02 | [6] 1 | S. cerevisiae deletion strains, locus YER110C, hits give low values 1.03 | S. cerevisiae deletion strains, locus YER155C, strain BEM2, hits give low values 1.01 | S. cerevisiae deletion strains, locus YER167W, strain BCK2, hits give low values 1.01 | S. cerevisiae deletion strains, locus YGL078C, strain dbp3, hits give low values 1.02 | S. cerevisiae deletion strains, locus YGL086W, strain mad1, hits give low values 1.02 | S. cerevisiae deletion strains, locus YGL248W, strain PDE1, hits give low values 1 | [7] 1.01 | S. cerevisiae deletion strains, locus YGR135W, strain pre9, hits give low values 1.01 | S. cerevisiae deletion strains, locus YGR229C, strain SMI1, hits give low values 0.991 | S. cerevisiae deletion strains, locus YGR252W, strain gcn5, hits give low values 1.03 | [8] 0.997 | S. cerevisiae deletion strains, locus YHR079C, strain IRE1 (second series), hits give low values 1.02 | S. cerevisiae deletion strains, locus YHR094C, strain hxt1, hits give low values 1.02 | S. cerevisiae deletion strains, locus YHR129C, strain ARP1, hits give low values 1 | S. cerevisiae deletion strains, locus YHR200W, strain rpn10, hits give low values 1.03 | S. cerevisiae deletion strains, locus YIL066C, strain RNR3, hits give low values 1.01 | S. cerevisiae deletion strains, locus YIL073C, strain SPO22, hits give low values 1.09 | S. cerevisiae deletion strains, locus YIL125W, strain kgd1, hits give low values 1.03 | S. cerevisiae deletion strains, locus YIR030C, strain dcg1, hits give low values 1.03 | S. cerevisiae deletion strains, locus YJL095W, strain BCK1, hits give low values 0.988 | S. cerevisiae deletion strains, locus YJL134W, strain LCB3, hits give low values 0.999 | S. cerevisiae deletion strains, locus YJL168C, strain set2, hits give low values 1.03 | S. cerevisiae deletion strains, locus YJL187C, strain SWE1 (second series), hits give low values 1 | [9] 0.992 | [10] 1 | S. cerevisiae deletion strains, locus YKL009W, strain mrt4, hits give low values 1.02 | S. cerevisiae deletion strains, locus YKL068W, hits give low values 1.01 | S. cerevisiae deletion strains, locus YKL085W, strain MDH1 (second series), hits give low values 1.01 | S. cerevisiae deletion strains, locus YKL085W, strain MDH1, hits give low values 1.01 | [11] 1 | S. cerevisiae deletion strains, locus YKR001C, strain vps1, hits give low values 1.02 | [12] 1.01 | S. cerevisiae deletion strains, locus YLR058C, strain SHM2, hits give low values 1 | S. cerevisiae deletion strains, locus YLR102C, strain apc9, hits give low values 1.04 | [13] 1.01 | S. cerevisiae deletion strains, locus YLR268W, strain sec22, hits give low values 1.01 | S. cerevisiae deletion strains, locus YLR330W, strain CHS5, hits give low values 1.01 | S. cerevisiae deletion strains, locus YLR342W, strain FKS1 (second series), hits give low values 1.01 | S. cerevisiae deletion strains, locus YLR371W, strain rom2, hits give low values 1.03 | S. cerevisiae deletion strains, locus YLR418C, strain cdc73, hits give low values 1.01 | S. cerevisiae deletion strains, locus YML016C, strain PPZ1, hits give low values 1 | S. cerevisiae deletion strains, locus YML032C, strain rad52, hits give low values 1.05 | S. cerevisiae deletion strains, locus YML124C, strain tub3, hits give low values 1.02 | S. cerevisiae deletion strains, locus YMR078C, strain ctf18, hits give low values 1.03 | S. cerevisiae deletion strains, locus YMR223W, strain ubp8, hits give low values 1.02 | [14] 0.998 | [15] 1 | S. cerevisiae deletion strains, locus YNL067W, strain RPL9B, hits give low values 0.992 | S. cerevisiae deletion strains, locus YNL128W, strain TEP1, hits give low values 1.01 | [16] 0.985 | S. cerevisiae deletion strains, locus YNL233W, strain BNI4, hits give low values 0.995 | S. cerevisiae deletion strains, locus YNL250W, strain rad50, hits give low values 1.03 | S. cerevisiae deletion strains, locus YNL271C, strain bni1, hits give low values 1.03 | S. cerevisiae deletion strains, locus YNL298W, strain CLA4, hits give low values 1.02 | S. cerevisiae deletion strains, locus YNL307C, strain MCK1, hits give low values 1.03 | [17] 1 | S. cerevisiae deletion strains, locus YNR052C, strain pop2, hits give low values 1.04 | [18] 0.974 | S. cerevisiae deletion strains, locus YOL012C, strain htz1 0.801 | S. cerevisiae deletion strains, locus YOL147C, strain pex11, hits give low values 1.02 | S. cerevisiae deletion strains, locus YOR061W, strain CKA2, hits give low values 1 | S. cerevisiae deletion strains, locus YOR069W, strain VPS5, hits give low values 0.998 | S. cerevisiae deletion strains, locus YOR136W, strain idh2, hits give low values 1.02 | S. cerevisiae deletion strains, locus YOR144C, strain elg1, hits give low values 1.01 | S. cerevisiae deletion strains, locus YOR184W, strain ser1, hits give low values 1.04 | S. cerevisiae deletion strains, locus YOR316C, strain cot1, hits give low values 1.02 | [19] 1.01 | [20] 1 | S. cerevisiae deletion strains, locus YPR119W, strain clb2, hits give low values 1.03 | S. cerevisiae deletion strains, locus YPR141C, strain kar3, hits give low values 1.03 | S. cerevisiae deletion strains, locus YPR163C, strain tif3, hits give low values 1.03 | S. cerevisiae deletion strains, locus YPR167C, strain met16, hits give low values 1.03 | S. cerevisiae deletion strains, strain wtn01, hits give low values 1.03 | S. cerevisiae strains, strain wild type, hits give low values 1

CCOC(=O)c1ccc2oc3ccc(O)cc3c(=O)c2c1
inactive: [1] 0.948 | [2] 0.982 | [3] 0.982 | [4] 1 | [5] 0.973 | [6] 0.97 | [7] 1 | [8] 0.826 | S. cerevisiae deletion strains, locus YHR087W, strain rtc3, hits give low values 0.937 | S. cerevisiae deletion strains, locus YJL187C, strain SWE1, hits give low values 0.956 | [9] 0.977 | [10] 1.01 | [11] 0.979 | [12] 1 | S. cerevisiae deletion strains, locus YLR058C, strain SHM2 (second series), hits give low values 0.988 | S. cerevisiae deletion strains, locus YLR085C, strain ARP6, hits give low values 0.864 | [13] 0.99 | S. cerevisiae deletion strains, locus YML094W, strain GIM5, hits give low values 0.913 | S. cerevisiae deletion strains, locus YMR219W, strain ESC1, hits give low values 1 | [14] 0.949 | [15] 0.814 | [16] 0.973 | S. cerevisiae deletion strains, locus YNL298W, strain CLA4 (second series), hits give low values 0.956 | [17] 1.01 | S. cerevisiae deletion strains, locus YNR030W, strain Alg12, hits give low values 0.939 | [18] 0.945 | [19] 0.88 | [20] 0.908 | S. cerevisiae deletion strains, locus YPR135W, strain CTF4, hits give low values 0.872
